Sampled rows, rich in hits. Any-hit rate of the full collection: about 12%.
HP1b binding inh = inhibitors of HP1-beta chromodomain binding to methylated histone tails | 0.56% of 390,000 active | Potency, µM (highest dose often 114 µM), for the others: at the top dose activity change, negative = inhibition, most hits filed as inhibitors | AlphaScreen HP1-beta / biotin-H3K9me3 peptide binding; note: nearly all actives have a fitted effect of over 70% in size
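Compound inhibition of the preformed complex between 50 nM HP1-beta and 50 nM biotinylated H3K9me3 peptide was read by AlphaScreen. Buffer was PBS pH 7.4 with 0.01% Tween-20. Incubations ran 30 min at room temperature, with 10 ug/mL donor/acceptor beads.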
G9a inh = G9a (human) methyltransferase inhibition. AID 504332. G9a H3K9 monomethylation, AlphaScreen, 2 h. Q96KQ7. 8.8% of 350,000 active. Potency, µM (doses to about 102 µM), for the others: at the top dose activity, negative = inhibition, most hits filed as inhibitors; note: % is set by controls: 0 for no effect and ±100 for the full control effect; nearly all actives have a fitted effect of over 75% in size
Target sequence (Q96KQ7 913-1193 limits assumed): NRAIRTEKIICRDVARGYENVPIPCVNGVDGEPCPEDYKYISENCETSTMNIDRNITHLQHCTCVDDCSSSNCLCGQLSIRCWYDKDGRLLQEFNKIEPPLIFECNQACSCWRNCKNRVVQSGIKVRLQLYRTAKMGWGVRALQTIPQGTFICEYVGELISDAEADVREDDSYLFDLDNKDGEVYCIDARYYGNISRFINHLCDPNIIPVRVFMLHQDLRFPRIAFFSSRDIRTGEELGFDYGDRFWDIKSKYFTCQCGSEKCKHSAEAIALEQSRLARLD
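AlphaScreen detection with an anti-monomethyl H3K9 antibody quantified product after a 2 h room-temperature reaction containing 500 nM biotinylated H3K9 peptide, 20 µM SAM and 20 nM enzyme, which had been preincubated 15 min with compound.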
BAZ2B block = inhibitors of human BAZ2B bromodomain; AID 504333; Q9UIF8; Potency, µM (titrated, usually from 114 µM), for inactives: at the top dose activity change, negative = inhibition, most hits filed as inhibitors; 4.4% of 360,000 active; AlphaScreen BAZ2B-H3K14Ac peptide displacement; note: % is set by controls: 0 for no effect and ±100 for the full control effect; nearly all actives have a fitted effect of over 60% in size
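AlphaScreen displacement: compounds (up to 110uM) incubated 30 min at room temperature with a preformed 50 nM BAZ2B/50 nM biotinylated H3K14Ac peptide complex in PBS pH 7.4 with Tween-20. Donor and acceptor beads at 10 ug/mL final added, 20 min light-protected before reading.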
JMJD2A Tudor = inhibitors of human JMJD2A Tudor domain; 4.4% of 390,000 active; O75164; AlphaScreen JMJD2A-Tudor / H3K4me3 peptide binding; AID 504339; Potency, µM (top dose mostly 114 µM), for the others: at the highest dose activity change, negative = inhibition, actives largely listed as inhibitors; note: % is set by controls: 0 for no effect and ±100 for the full control effect; nearly all actives have a fitted effect of over 50% in size
Sfp inh = Sfp phosphopantetheinyl transferase inhibition; Q9F4F7; Biochemical Sfp PPTase activity, qHTS; Potency, µM, for inactives: largest response in the series, negative = inhibition, most hits filed as inhibitors; 3.5% of 310,000 active;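 note: the enzyme is Sfp with the accession as filed and its product quenches rhodamine fluorescence; 0% = enzyme reaction without inhibitor and -100% = no enzyme wells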
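With Hepes-Na pH 7.6 buffer containing 10 mM MgCl2, Sfp (15 nM) modified BHQ-2-YbbR (12.5 uM) using rhodamine-CoA (5 uM). Two reads 30 minutes apart at 525/598 nm yielded each well's rate.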
Numbers without * were called inactive; ? = inconclusive; . = no result given; [ ] = dose if it differs, or a comment. Calls come from the whole dose curve; as a rule, active = well fitted curve in the direction sought with a large enough effect; inconclusive = small, poorly fitted or top-dose-only effect, or another doubt; inactive = no such curve, though single readings can be large; an effect the other way counts as inactive or inconclusive. Potency is the fitted concentration of half-maximal effect.

SMILES	HP1b binding inh	G9a inh	BAZ2B block	JMJD2A Tudor	Sfp inh
O=C(C1=C(O)C(=O)N(CC2CCCO2)C1c1ccccc1F)c1ccco1 (centres undefined)	12%	40µM*	-11%	-17%	5%
Cc1c2oc3c(C)ccc(C(=O)N[C@@H]4C(=O)N[C@@H](C(C)C)C(=O)N5CCC[C@@H]5C(=O)N(C)CC(=O)N(C)[C@@H](C(C)C)C(=O)O[C@H]4C)c3nc-2c(C(=O)N[C@@H]2C(=O)N[C@@H](C(C)C)C(=O)N3CCC[C@@H]3C(=O)N(C)CC(=O)N(C)[C@@H](C(C)C)C(=O)O[C@H]2C)c(N)c1=O	.	.	.	.	-9%
C=CCn1c(Cc2cccs2)nnc1SCC(=O)c1cccc(Br)c1	29%	32µM*	-7%	-25%[57.1 µM]	-2%
CC(=O)c1ccccc1NC(=O)COC(=O)C1CCCN1S(=O)(=O)c1ccccc1F (centres undefined)	44%	?	14%	2%	.
Nc1nc(-c2ccc3c(c2)CCC(=O)N3)cs1	26%	45µM*	-18%	-12%	40µM*
COc1cc(C(=O)CC2(O)C(=O)N(Cc3ccccc3Cl)c3ccccc32)cc(OC)c1OC (centres undefined)	20%	-13%[59 µM]	?	-34%	.

Compound activity as filed in PubChem.
